Laboratory results taken from PubChem BioAssay (NCI).
The panel holds about 83,000 compounds, 20% with a hit somewhere; the sample as a whole holds those more often.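 In brief: 96-well plates, 48 h treatment, single concentration, percent growth endpoint.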 Calls of active or inactive are those of the source. The calls were made as follows: active = growth percent below 10; inactive = the rest.

Assays:
Assay in all cases: NCI-60 one-dose screen, 48 h (100 = growth as untreated, 0 = no growth, -100 = all killed)
[1] = system: SK-MEL-2 melanoma; settings: 10 µM unless noted
[2] = system: EKVX NSCLC; settings: 10 µM unless noted
[3] = system: SN12C renal; settings: 10 µM unless noted
[4] = system: UO-31 renal; settings: 10 µM unless noted
[5] = system: TK-10 renal; settings: 10 µM unless noted
[6] = system: ACHN renal; settings: 10 µM unless noted
[7] = system: CAKI-1 renal; settings: 10 µM unless noted
[8] = system: A498 renal; settings: 10 µM unless noted
[9] = system: CCRF-CEM leukemia; settings: 10 µM unless noted
[10] = system: MOLT-4 leukemia; settings: 10 µM unless noted
[11] = system: SR leukemia; settings: 10 µM unless noted
[12] = system: RPMI-8226 leukemia; settings: 10 µM unless noted
[13] = system: OVCAR-8 ovarian; settings: 10 µM unless noted
[14] = system: OVCAR-5 ovarian; settings: 10 µM unless noted
[15] = system: OVCAR-4 ovarian; settings: 10 µM
[16] = system: SK-OV-3 ovarian; settings: 10 µM unless noted
[17] = system: OVCAR-3 ovarian; settings: 10 µM unless noted
[18] = system: HS 578T breast; settings: 10 µM unless noted
[19] = system: NCI/ADR-RES ovarian; settings: 10 µM unless noted

Measured: growth

Cc1cc(SC#N)ncn1
inactive: [1] 66.9% | [2] 101% | [3] 94.9% | [4] 96.2% | [5] 101% | [6] 98.4% | [7] 98.9% | [8] 102% | [9] 88% | [10] 109% | [11] 109% | [12] 101% | [13] 96.2% | [14] 115% | [15] 103% | [16] 105% | [17] 100% | [18] 105% | [19] 103%

COc1ccc(C(=O)c2nccc3cc(OC)c(OC)cc23)cc1OC
inactive: [1] 108% | [2] 90.1% | [3] 72.1% | [4] 82.8% | [5] 132% | [6] 91.7% | [7] 75.8% | [8] 64.6% | [9] 132% | [10] 103% | [11] 102% | [12] 133% | [13] 94.3% | [14] 86.5% | [15] 108% | [16] 108% | [17] 87.2% | [18] 98% | [19] 83.9%

COc1c(C(C)=O)c(OCCCCOc2c(C(C)=O)c(OC)c3ccoc3c2OC)c(OC)c2occc12
inactive: [1] 42% | [2] 56.7% | [3] 88.1% | [4] 124% | [5] 43.8% | [6] 75.7% | [7] 68% | [8] 81.1% | [9] 58% | [10] 36.2% | [11] 72.7% | [12] 47.3% | [13] 45.3% | [14] 120% | [15] 59.2% | [16] 105% | [17] 61.4% | [18] 93.9% | [19] 22.9%

Cc1ccc(S(=O)(=O)N/N=C2\CC3CCC2(C)C3(C)C)cc1 (stereo not given)
inactive: [1] 76.8% | [2] 105% | [3] 93.5% | [4] 86.4% | [5] 137% | [6] 102% | [7] 78.5% | [8] 105% | [9] 112% | [10] 111% | [11] 105% | [12] 97.4% | [13] 88.8% | [14] 83.4% | [15] 104% | [16] 114% | [17] 103% | [18] 120% | [19] 213%

ClC1=C(Cl)C(Cl)=C(Cl)C1=Cc1ccccc1
inactive: [16] 38.8%
active: [1] -28% | [2] -4.72% | [3] -57% | [4] -87.1% | [5] -36.3% | [6] -35.5% | [7] -37.9% | [8] -74.1% | [9] 8.52% | [10] 2.93% | [11] 4.43% | [12] -22.7% | [13] -18.9% | [14] -60.9% | [15] -20.3% | [17] -96.5% | [18] 6.95% | [19] -26.5%

COc1cc2c(c(OC)c1OC)-c1ccc(NNC(N)=S)c(=O)cc1[C@@H](NC(C)=O)CC2
active: [1] -8.39% | [12] -11.9% | [13] 6.26% | [16] 7.84% | [17] -56.8%
inactive: [2] 51.2% | [3] 35.9% | [4] 50.8% | [5] 58.7% | [6] 46.3% | [7] 37.5% | [8] 46.6% | [9] 20.8% | [10] 23.1% | [11] 13.2% | [14] 31.5% | [15] 23.1% | [18] 52.1% | [19] 87.4%

CC1(C)C(=NO)C(C)(C)C1=NO
inactive: [1] 117% | [2] 114% | [3] 110% | [4] 104% | [5] 104% | [6] 112% | [7] 109% | [8] 109% | [11] 103% | [12] 76.2% | [13] 113% | [14] 103% | [15] 115% | [16] 125% | [17] 117% | [19] 106%
active: [9] 7.92% | [10] 8.62%

Cc1cccc([N+](=O)[O-])c1I
inactive: [1] 112% | [2] 95.4% | [3] 107% | [4] 85.1% | [5] 113% | [6] 105% | [7] 100% | [8] 93% | [9] 87.2% | [10] 122% | [11] 128% | [12] 99.6% | [13] 98.2% | [14] 98.9% | [15] 110% | [16] 115% | [17] 118% | [18] 113% | [19] 109%

COc1cc(C(=O)/C=C/c2c(-c3ccc(F)cc3)nc3sccn23)cc(OC)c1OC
inactive: [1] 10.1% | [2] 49.9% | [3] 64.6% | [4] 22.1% | [5] 36.5% | [6] 28.3% | [7] 15.1% | [8] 48.8% | [10] 39.2% | [11] 26% | [13] 34.8% | [14] 88% | [15] 25.7% | [16] 47.4% | [18] 46.1% | [19] 10.4%
active: [9] -41.9% | [12] -44.2% | [17] 4.69%

CC(C)[N+](C)(C)CC(O)COc1cccc2ccccc12 (stereo not given)
inactive: [1] 104% | [2] 101% | [3] 103% | [4] 76.4% | [5] 111% | [6] 101% | [7] 102% | [8] 92.9% | [9] 88.1% | [10] 109% | [11] 107% | [12] 94.1% | [13] 98.4% | [14] 94.6% | [15] 116% | [16] 110% | [17] 96.8% | [18] 128% | [19] 108%

O=[N+]([O-])c1cc([N+](=O)[O-])c(C(F)(F)F)cc1NN=C(c1ccc(O)cc1)c1ccc(O)cc1
active: [1] -80.3% | [4] -79.4% | [13] -49.9% | [14] -6.51% | [16] -23.1% | [19] -19.9%
inactive: [2] 92.7% | [3] 79.7% | [5] 123% | [6] 12.8% | [7] 98% | [8] 103% | [9] 112% | [10] 107% | [11] 66.1% | [12] 76.4% | [15] 81.3% | [17] 96.3% | [18] 108%

Nc1ccc(NC(=O)c2ccccc2)c2c1C(=O)c1ccccc1C2=O
inactive: [1] 108% | [2] 76.3% | [3] 97.8% | [4] 74.2% | [5] 96.1% | [6] 92.6% | [7] 96.7% | [8] 113% | [9] 91.1% | [10] 106% | [11] 96.8% | [12] 102% | [13] 96.9% | [14] 117% | [15] 103% | [16] 112% | [17] 96.5% | [19] 99.6%

CCOC(CNC(=O)c1cccc([N+](=O)[O-])c1)OCC
inactive: [1] 97.2% | [2] 97.4% | [3] 92.7% | [4] 81.8% | [5] 82.8% | [6] 108% | [7] 89.9% | [8] 84.5% | [9] 111% | [10] 100% | [11] 95.4% | [12] 141% | [13] 95.3% | [14] 101% | [15] 109% | [16] 108% | [17] 96.5% | [19] 97.9%

COc1ccc(-c2nc3ccccn3c2/C=C/C(=O)c2cc(OC)c(OC)c(OC)c2)cc1OC
inactive: [2] 28.5% | [3] 31% | [4] 17% | [5] 43% | [6] 19.9% | [9] 16.4% | [10] 25.5% | [11] 27% | [13] 14.1% | [14] 24.5% | [15] 17.8%
active: [1] -28.5% | [7] 8.16% | [8] -14.1% | [12] -26% | [16] 6.61% | [17] 9.08% | [18] 6.05% | [19] -4.39%

CCCCOC(=O)c1cccc([N+](=O)[O-])c1
active: [9] 1.56%
inactive: [1] 113% | [2] 93.4% | [3] 108% | [4] 94.7% | [5] 111% | [6] 112% | [7] 105% | [8] 94.7% | [10] 122% | [11] 132% | [12] 90.2% | [13] 100% | [14] 97.9% | [15] 113% | [16] 109% | [17] 114% | [18] 114% | [19] 107%

NC1=NC(=O)NC1(c1ccccc1)c1ccccc1
inactive: [1] 68.2% | [2] 111% | [3] 88.1% | [4] 96.3% | [5] 92% | [6] 95.8% | [7] 94.6% | [8] 87.6% | [9] 86.2% | [10] 87.6% | [11] 97.9% | [12] 94.3% | [13] 97.7% | [14] 83.2% | [15] 105% | [16] 92.7% | [17] 105% | [18] 98.3% | [19] 106%

CCCCCC1CCCCN1C(=O)OCCCC (stereo not given)
inactive: [1] 102% | [2] 89.1% | [3] 73.3% | [4] 84.3% | [5] 95.6% | [6] 104% | [7] 79.7% | [8] 88.1% | [9] 84.6% | [10] 99.5% | [11] 108% | [12] 73.2% | [13] 106% | [14] 101% | [15] 103% | [16] 105% | [17] 104% | [18] 122% | [19] 91.8%
